Assay results as given in PubChem BioAssay (Tox21).
Where “and” joins values, the source holds several entries; their conditions need not be identical. Identical values can stand only once. Results filed as inconclusive are left out. Where a call stands in place of a potency, no number is given. A structure can be active in one record and inactive in another. Calls of active or inactive are those of the source. Unless noted, the call rests on the fitted dose curve; in most records, active means well fitted curve in the direction sought with a large enough effect in the repeat runs; inconclusive means weak or mixed curves; inactive means no such curve, though single readings can be large; an effect the other way counts as inactive or inconclusive.

Tests used:
[1] = qHTS assay to identify small molecule antagonists of the estrogen receptor alpha (ER-alpha) signaling pathway using the BG1 cell line in the presence of 0.1 nM 17-beta-estradiol - cell viability counter screen (AID 1259241); further: nearly all actives have a fitted effect of over 40% in size; further: potency means the concentration at half of the fitted maximal effect
Method in brief: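 CellTiter-Fluor read (30 min, 37C) on ER-alpha/ERE-luc VM7Luc4E2 cells; 22 hr compound treatment; agonist 0.1 nM E2 final; same-well multiplex.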

[2] = qHTS assay to identify small molecule antagonists of the androgen receptor (AR) signaling pathway using the MDA cell line in the presence of 0.5 nM R1881 - cell viability counter screen (AID 1259242); further: nearly all actives have a fitted effect of over 45% in size; further: potency means the concentration at half of the fitted maximal effect
Method in brief: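 Counter screen for cytotoxicity run in the same wells as the AR antagonist reporter screen: MDA-kb2 cells were treated 16 hr with test compounds and 0.5 nM R1881, then live-cell protease activity was measured by fluorescence.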

[3] = target: Androgen receptor (Homo sapiens) (UniProt P10275); experiment: qHTS assay to identify small molecule antagonists of the androgen receptor (AR) signaling pathway using the MDA cell line in the presence of 0.5 nM R1881 (AID 1259243); further: nearly all actives have a fitted effect of over 50% in size; further: potency means the concentration at half of the fitted maximal effect
Sequence of Androgen receptor (Homo sapiens) (P10275 whole entry, looked up): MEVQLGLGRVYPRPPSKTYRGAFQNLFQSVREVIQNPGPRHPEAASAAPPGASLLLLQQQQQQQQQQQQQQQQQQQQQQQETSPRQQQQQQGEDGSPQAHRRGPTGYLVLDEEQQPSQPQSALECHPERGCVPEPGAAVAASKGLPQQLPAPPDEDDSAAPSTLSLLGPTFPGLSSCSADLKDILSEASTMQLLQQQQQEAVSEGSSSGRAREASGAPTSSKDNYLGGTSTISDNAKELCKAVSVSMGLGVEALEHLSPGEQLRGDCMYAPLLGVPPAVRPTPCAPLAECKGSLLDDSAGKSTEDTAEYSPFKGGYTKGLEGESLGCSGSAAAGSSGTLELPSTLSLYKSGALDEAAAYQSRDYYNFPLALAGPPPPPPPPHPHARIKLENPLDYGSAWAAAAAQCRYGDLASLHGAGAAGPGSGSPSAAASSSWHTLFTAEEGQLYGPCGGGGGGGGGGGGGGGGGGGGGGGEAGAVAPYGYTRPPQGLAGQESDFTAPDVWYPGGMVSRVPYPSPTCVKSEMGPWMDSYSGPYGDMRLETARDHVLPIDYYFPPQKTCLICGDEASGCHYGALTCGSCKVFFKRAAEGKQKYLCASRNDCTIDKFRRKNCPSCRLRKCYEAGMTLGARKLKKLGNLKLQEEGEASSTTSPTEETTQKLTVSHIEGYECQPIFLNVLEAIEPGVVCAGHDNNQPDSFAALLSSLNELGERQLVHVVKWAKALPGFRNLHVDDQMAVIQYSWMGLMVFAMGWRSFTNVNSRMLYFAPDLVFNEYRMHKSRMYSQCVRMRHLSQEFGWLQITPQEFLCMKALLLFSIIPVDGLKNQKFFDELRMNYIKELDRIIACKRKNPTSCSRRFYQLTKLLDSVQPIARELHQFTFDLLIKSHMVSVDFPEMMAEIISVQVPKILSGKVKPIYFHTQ
Method in brief: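 Luciferase luminescence is the read-out: compounds are tested for suppressing 0.5 nM R1881-driven MMTV reporter activity in MDA-kb2 cells after 16 hr at 37C.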

[4] = qHTS assay to identify small molecule HDAC inhibitors - cell viability counter screen (AID 1259365); further: nearly all actives have a fitted effect of over 50% in size; further: potency means the concentration at half of the fitted maximal effect
Method in brief: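 To flag cytotoxic hits, 1,500 wild-type HCT-116 cells per well, plated the day before, receive test compounds for 2hr at 37 C before CellTiter-Glo reagent and a luminescence read.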

[5] = qHTS assay to identify small molecule agonists of the sonic hedgehog signaling (Shh) pathway - cell viability counter screen (AID 1259366); further: nearly all actives have a fitted effect of over 50% in size; further: potency means the concentration at half of the fitted maximal effect
Method in brief: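 Fluorescence from CellTiter-Fluor reports live cells in this counter screen. NIH/3T3-derived Gli1-Luc reporter cells receive test compounds for 24hr at 37C; reagent goes in at 23hr.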

[6] = qHTS assay to identify small molecule antagonists of the sonic hedgehog signaling (Shh) pathway - cell viability counter screen (AID 1259367); further: nearly all actives have a fitted effect of over 55% in size; further: potency means the concentration at half of the fitted maximal effect
Method in brief: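 Using CellTiter-Fluor, viability of Gli1-Luc reporter 3T3 cells is read by fluorescence in the wells used for the Shh luciferase assay. Treatment lasts 23 hr with conditioned medium, then reagent 1 hr at 37C.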

[7] = qHTS assay to identify small molecule agonists of the sonic hedgehog signaling (Shh) pathway (AID 1259368; calls by dose curve;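 further: NIH/3T3-derived 3T3Gli1-Luc cells carrying a stable Gli1-driven firefly luciferase reporter; series mostly up to about 92 µM; nearly all actives have a fitted effect of over 15% in size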)
Method in brief: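 3T3Gli1-Luc (NIH/3T3 clone, stable Gli1-Luc); 4 hr pre-incubation, then cpd in DMSO 24 hr, 37 C/5% CO2; luciferase reagent 30 min RT; luminescence.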

[8] = qHTS assay to identify small molecule antagonists of the sonic hedgehog signaling (Shh) pathway (AID 1259369; calls by dose curve; further: nearly all actives have a fitted effect of over 45% in size; further: potency means the concentration at half of the fitted maximal effect)
Method in brief: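 3T3Gli1-Luc, conditioned-medium-stimulated, 24hr cpd, 37C/5% CO2; Gli1-driven firefly Luc luminescence after 30min RT with luciferase reagent. Cells plated 4hr before cpd.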

[9] = target: Estrogen receptor beta (Homo sapiens) (UniProt Q92731); experiment: qHTS assay to identify small molecule agonists of the estrogen receptor beta (ER-beta) signaling pathway (AID 1259377; active means well fitted activation curve with a large enough effect in the signal ratio in the repeat runs, not every such curve was filed as active; the % refers to the signal ratio)
Sequence of Estrogen receptor beta (Homo sapiens) (Q92731 whole entry, looked up): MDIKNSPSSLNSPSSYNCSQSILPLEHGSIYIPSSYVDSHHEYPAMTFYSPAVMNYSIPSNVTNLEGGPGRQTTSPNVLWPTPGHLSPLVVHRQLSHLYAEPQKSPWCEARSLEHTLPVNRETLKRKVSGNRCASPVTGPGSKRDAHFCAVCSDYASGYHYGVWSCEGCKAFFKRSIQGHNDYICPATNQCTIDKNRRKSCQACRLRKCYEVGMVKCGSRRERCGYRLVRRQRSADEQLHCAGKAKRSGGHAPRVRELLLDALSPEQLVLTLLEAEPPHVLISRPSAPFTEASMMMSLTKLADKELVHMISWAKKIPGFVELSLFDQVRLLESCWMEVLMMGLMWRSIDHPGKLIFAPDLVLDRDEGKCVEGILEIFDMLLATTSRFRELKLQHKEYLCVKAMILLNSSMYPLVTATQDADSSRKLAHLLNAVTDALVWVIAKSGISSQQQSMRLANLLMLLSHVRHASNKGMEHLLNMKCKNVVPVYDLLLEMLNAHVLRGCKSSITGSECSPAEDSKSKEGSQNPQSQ
Method in brief: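 Screening used GripTite ER-beta-UAS-bla cells held in 2% charcoal-stripped FBS medium. After overnight (16 hr) compound incubation at 37C, beta-lactamase activity was detected with a FRET substrate by fluorescence.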

[10] = target: Estrogen receptor beta (Homo sapiens) (UniProt Q92731); experiment: qHTS assay to identify small molecule antagonists of the estrogen receptor beta (ER-beta) signaling pathway (AID 1259378; active means well fitted inhibition curve with a large enough effect in the signal ratio in the repeat runs, not every such curve was filed as active; the % refers to the signal ratio)
Method in brief: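 Antagonist mode: compounds added to beta-lactamase reporter HEK293T ER-beta-UAS cells stimulated with E2 (1nM final), 16 hr at 37C. LiveBLAzer B/G FRET substrate, 2 hours room temperature, fluorescence read-out.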

[11] = qHTS assay to identify small molecule agonists of the androgen receptor (AR) signaling pathway in the presence of an antagonist - cell viability counter screen (AID 1259379); further: nearly all actives have a fitted effect of over 25% in size; further: potency means the concentration at half of the fitted maximal effect
Method in brief: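 Cells: MDA-kb2 (MMTV-luc, AR and GR elements), 3,000/well, 5 hr settle. Added: nilutamide 3.0uM final, then compounds (15 conc.). Incubation: 16 hr, 37C, no CO2. Read-out: CellTiter-Fluor, 1 hr, fluorescence.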

[12] = qHTS assay to identify small molecule antagonists of the estrogen receptor beta (ER-beta) signaling pathway - cell viability counter screen (AID 1259382); further: nearly all actives have a fitted effect of over 55% in size; further: potency means the concentration at half of the fitted maximal effect
Method in brief: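 Cells: ER-beta-UAS-bla HEK293T, 2,000/well, 2% CS-FBS, 6 hr settle. Cpd + E2 (1nM final), 16 hr, 37C/5% CO2. Bla FRET substrate 2 hr RT, then CellTiter-Glo 30 min RT, luminescence.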

[13] = target: Estrogen receptor (Homo sapiens) (UniProt P03372); experiment: qHTS assay to identify small molecule agonists of the estrogen receptor alpha (ER-alpha) signaling pathway in the presence of an antagonist (AID 1259383; calls by dose curve; further: top concentration of the series differs between compounds; nearly all actives have a fitted effect of over 15% in size)
Sequence of Estrogen receptor (Homo sapiens) (P03372 whole entry, looked up): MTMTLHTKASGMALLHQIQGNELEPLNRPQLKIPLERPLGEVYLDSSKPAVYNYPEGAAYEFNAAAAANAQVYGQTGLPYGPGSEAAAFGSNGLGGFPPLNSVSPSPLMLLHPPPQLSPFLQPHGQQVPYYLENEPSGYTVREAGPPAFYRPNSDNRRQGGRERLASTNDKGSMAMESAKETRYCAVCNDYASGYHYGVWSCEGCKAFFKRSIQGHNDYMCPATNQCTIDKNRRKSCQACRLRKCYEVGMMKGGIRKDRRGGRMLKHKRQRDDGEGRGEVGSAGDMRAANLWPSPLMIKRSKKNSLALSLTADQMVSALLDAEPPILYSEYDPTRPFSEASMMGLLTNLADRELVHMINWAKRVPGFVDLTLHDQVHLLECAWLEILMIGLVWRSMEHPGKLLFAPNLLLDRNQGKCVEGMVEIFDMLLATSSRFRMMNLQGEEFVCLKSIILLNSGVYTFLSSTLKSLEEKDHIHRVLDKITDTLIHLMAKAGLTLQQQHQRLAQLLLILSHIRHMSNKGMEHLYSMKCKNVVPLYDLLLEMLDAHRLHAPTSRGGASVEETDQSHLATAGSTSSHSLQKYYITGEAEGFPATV
Method in brief: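 VM7Luc4E2, endog. ER-alpha + 4×ERE-luc; charcoal-stripped FBS, phenol red-free, 5 d; 24hr plating; +10.0nM ICI-182,780 (final); cpds 15 conc, 22hr, 37C/5% CO2; ONE-Glo luminescence.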

[14] = target: Estrogen receptor (Homo sapiens) (UniProt P03372); experiment: qHTS assay to identify small molecule antagonists of the estrogen receptor alpha (ER-alpha) signaling pathway using the BG1 cell line in the presence of 0.1 nM 17-beta-estradiol (AID 1259244); further: nearly all actives have a fitted effect of over 50% in size; further: potency means the concentration at half of the fitted maximal effect
Method in brief: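 Cells: VM7Luc4E2, endogenous ER-alpha, 4x ERE-luc stable. Pre-culture 5 d, phenol red-free, charcoal-stripped FBS. Plated 24 h, compound + E2 0.1 nM final, 22 h 37C/5% CO2. Readout ONE-Glo luminescence.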

[15] = qHTS assay to identify small molecule phospholipidosis (PLD) inducers (AID 1259344; active means well fitted curve in the direction sought with a large enough effect; an effect the other way counts as inactive or inconclusive)
Method in brief: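 Fluorescent phospholipid staining (LipidTOX Red) measured by automated microscopy in fixed HepG2 cells after 24 h treatment; nuclei counterstained with Hoechst 33342; amiodarone as reference inducer.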

[16] = qHTS assay to identify small molecule HDAC inhibitors (AID 1259364); further: top concentration of the series differs between compounds; nearly all actives have a fitted effect of over 45% in size
Method in brief: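 Luminescence from a cell-permeant luminogenic class I/II HDAC substrate reports endogenous deacetylase activity in intact HCT-116 cells treated with compounds for 2 h.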

[17] = qHTS assay to identify small molecule agonists of the estrogen receptor beta (ER-beta) signaling pathway - cell viability counter screen (AID 1259380); further: nearly all actives have a fitted effect of over 30% in size; further: potency means the concentration at half of the fitted maximal effect
Method in brief: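 HEK293T ER-beta-UAS-bla; 2% CS-FBS; 6 hr pre-plate, 16 hr cpd at 37C/5% CO2; LiveBLAzer read first, then CellTiter-Glo 30 min RT, luminescence.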

[18] = qHTS assay to identify small molecule agonists or antagonists of the thyroid stimulating hormone receptor (TSHR) signaling pathway - wild type cell line counter screen (AID 1259384; calls by dose curve)
Method in brief: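 Counter screen in untransfected Hek293: compounds (15-point titration, triplicate) plus phosphodiesterase inhibitor Ro20-1724 added after 18 h plating; 30 min RT. Intracellular cAMP via competitive d2/cryptate immunoassay, 1 h incubation.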

[19] = target: Thyrotropin receptor (Homo sapiens) (UniProt P16473); experiment: qHTS assay to identify small molecule antagonists of the thyroid stimulating hormone receptor (TSHR) signaling pathway (AID 1259385; calls by dose curve; further: nearly all actives have a fitted effect of over 20% in size)
Sequence of Thyrotropin receptor (Homo sapiens) (P16473 whole entry, looked up): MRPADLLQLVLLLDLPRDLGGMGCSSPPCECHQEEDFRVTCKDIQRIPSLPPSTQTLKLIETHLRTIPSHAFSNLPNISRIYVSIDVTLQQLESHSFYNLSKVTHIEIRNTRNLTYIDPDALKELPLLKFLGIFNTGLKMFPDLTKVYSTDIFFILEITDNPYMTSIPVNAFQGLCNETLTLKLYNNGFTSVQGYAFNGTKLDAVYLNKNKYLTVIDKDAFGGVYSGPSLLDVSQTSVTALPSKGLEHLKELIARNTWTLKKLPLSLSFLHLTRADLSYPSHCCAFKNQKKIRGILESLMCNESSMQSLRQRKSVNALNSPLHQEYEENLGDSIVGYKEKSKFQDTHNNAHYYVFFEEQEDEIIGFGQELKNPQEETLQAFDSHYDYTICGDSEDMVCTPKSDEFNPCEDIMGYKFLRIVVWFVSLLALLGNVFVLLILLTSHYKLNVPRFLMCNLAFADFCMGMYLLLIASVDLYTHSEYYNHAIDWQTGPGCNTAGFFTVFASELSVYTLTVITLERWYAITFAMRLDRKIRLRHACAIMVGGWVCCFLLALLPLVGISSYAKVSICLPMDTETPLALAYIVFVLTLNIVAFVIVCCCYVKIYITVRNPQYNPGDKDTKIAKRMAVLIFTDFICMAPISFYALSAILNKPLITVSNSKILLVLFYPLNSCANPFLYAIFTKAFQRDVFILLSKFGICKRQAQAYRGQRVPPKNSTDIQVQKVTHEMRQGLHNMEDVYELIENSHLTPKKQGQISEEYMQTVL
Method in brief: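 Antagonist mode: compound-treated TSHR-expressing HEK293 cells were stimulated with 1.5 ng/mL TSH (final) in presence of Ro20-1724 for 30 min at RT. HTRF cAMP detection after 1 h; each compound tested at 15 concentrations, triplicate.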

SMILES | Potency [1] | Potency [2] | Potency [3] | Potency [4] | Potency [5] | Potency [6] | Potency [7] | Potency [8] | Potency [9] | Potency [10] | Potency [11] | Potency [12] | Potency [13] | Potency [14] | Potency [15] | Potency [16] | Potency [17] | outcome [18] | Potency [19]
CCN(CC)c1ccc2c(-c3ccc(S(=O)(=O)O)cc3S(=O)(=O)[O-])c3ccc(=[N+](CC)CC)cc-3oc2c1 | 12.6 µM (active) | 25.1 µM (active) | 22.4 µM (active) | 12.6 µM (active) | 9.99 µM (active) | 11.2 µM (active) | inactive | inactive | inactive | inactive | 12.6 µM (active) | inactive | inactive | – | – | – | – | – | –
CCC(CC)(CC(=O)Nc1cccc(/C=C/c2nc(C3CCC3)cs2)c1)C(=O)O | inactive | inactive | – | inactive | inactive | inactive | inactive | inactive | – | – | inactive | – | – | inactive | inactive | inactive | 7.5 µM (active) | – | –
Cc1ccc(C)cc1 | inactive | inactive | inactive | inactive | inactive | inactive | inactive | inactive | – | – | inactive | inactive | inactive | inactive | – | inactive | inactive | – | –
O=C(O)Cc1ccc2c(c1)C(=O)c1ccccc1CO2 | inactive | inactive | – | inactive | inactive | inactive | inactive | inactive | inactive | inactive | inactive | inactive | inactive | inactive | – | inactive | inactive | inactive | inactive
CCCCC/C=C\C/C=C\CCCCCCCC(=O)O | inactive | inactive | – | inactive | inactive | inactive | inactive | – | – | – | inactive | – | inactive | inactive | inactive | – | 43.3 µM (active) | inactive | inactive
CCCCCCCCCCCCCC[N+](C)(C)Cc1ccccc1 | inactive | 49.3 µM (active) | – | inactive | 24.7 µM (active) | 27.7 µM (active) and inactive | inactive | 349 nM (active) and 422 nM (active) | – | – | – | 19.6 µM (active) and 9.44 µM (active) and 10 mM (active) | inactive | 27.7 µM (active) and 15.8 mM (active) | inactive | inactive | 27.7 µM (active) and 10.6 µM (active) and 11.2 mM (active) | inactive | inactive
Cc1cc(C(C)(C)C)cc(C)c1CC1=NCCN1 | inactive | inactive | – | inactive | inactive | inactive | inactive | inactive | – | – | inactive | inactive | inactive | inactive | inactive | – | inactive | inactive | inactive
CCC(=O)OC(=O)CC | inactive | inactive | – | inactive | inactive | inactive | inactive | inactive | inactive | inactive | inactive | inactive | inactive | inactive | – | inactive | – | inactive | inactive
